# Screening results from PubChem.
# Shown is part of a subset that was picked to be rich in hits.
# TTR transcr act: TTR transcription activators in neuroblastoma reporter cells, primary screen, cell-based, luminescence, SH-SY5Y, TTR promoter Gaussia luciferase; 100% = recombinant luciferase protein wells; activation, % at 16.7 µM; AID 1117267, 2014; hit rate 1.3% among 92,000;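 active means activation above the mean of all tested compounds plus 3 SD, cut at about 9.5% in these data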;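 further: cells exposed to compounds for one day before reading; 0% = median of all test compound wells on the plate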
# HuH7 TTR inh: TTR promoter reporter inhibitors in hepatoma cells, counter-screen for TTR transcription activator project, cell-based, luminescence, HuH7 hepatoma. shares compounds with TTR transcr act. hit rate 4% among 1,100. HuH7 TTR promoter-Gaussia luciferase reporter. inhibition, % at 16.7 µM. AID 1117279, 2014;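 active means average inhibition above the solvent-only control wells' mean plus 3 SD, cut at about 15% in these data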;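 further: 0% = cells with DMSO only and 100% = cells with inhibitor control FD; inhibitors lower well luminescence so higher value means more inhibition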
# TTR act confirm: TTR transcription activators, retest, confirmation, cell-based, luminescence, SH-SY5Y, triplicate; activation, % at 16.7 µM; SHSY5Y TTR promoter Gaussia luciferase; 100% = purified Lucia enzyme wells, no cells; 1,100 tested, under 10 active; shares compounds with TTR transcr act;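 active means mean activation above a set limit taken from the earlier primary screen, cut at about 11% in these data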;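 further: 0% = DMSO-treated cells and 100% = recombinant Lucia luciferase without cells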
# The depositor's hits bear a star.
SMILES,TTR transcr act,others
C/C=C/c1ccc([C@H]2[C@@H](CN(CC(C)C)S(=O)(=O)c3ccccc3[N+](=O)[O-])N(C(=O)Nc3cccc(OC)c3)[C@H]2CO)cc1,0.0,
COc1ccc(CNS(=O)(=O)c2cc(Cl)ccc2N2CC[C@@H](O)C2)cc1,-1.7,
O=C(NNC(=O)c1cc(F)c(F)cc1Cl)c1ccc(NS(=O)(=O)c2cccs2)cc1,1.3,
C/C=C/c1cccc(-c2nc(C(=O)N3CCOCC3)cc3c2[C@H](CCO)N(C(=O)NC(C)C)C3)c1,-1.0,
CC(C)C[C@H](NC(=O)N1CC(=O)Nc2ccccc21)C(=O)N[C@H](Cc1c[nH]c2ccccc12)C(=O)O,1.6,
O=C(CSc1nnc(CNC(=O)c2ccccc2)o1)NCc1ccc2c(c1)OCO2,17.3*,HuH7 TTR inh=-16.1;TTR act confirm=0.2
O=C(O)CSCC(=O)N1CCCCC1,-1.1,
O=C(CCN1C(=O)c2ccccc2C1=O)N1CCN(c2ccccn2)CC1,0.0,
CCC(C)NC(=O)C1(N2C(=O)c3ccccc3C2=O)CCCC1 (stereo not given),1.9,
COc1ccc(/C=C/C(=O)C2CC2)cc1Cn1nc(C)c([N+](=O)[O-])c1C,-0.8,
Cc1cc(C)n(CC2CC(=O)N(c3ccc(Cl)cc3)C2=O)n1 (stereo not given),3.9,
CCC(=O)Nc1cc(Cl)ccc1N1CCN(C(=O)CC)CC1,12.0*,HuH7 TTR inh=-3.5;TTR act confirm=-0.3
CCCCCCCC(=O)N[C@H]1CC[C@@]23CCCN2C(=O)CCC[C@H]3[C@H]1C,1.0,
CC(C)(C)c1ccc2cc(F)cc(F)c2n1,7.8,
CCCCN1CCS(=O)(=O)N(Cc2cn(Cc3ccccc3Br)nn2)C(C(=O)OC)C1 (stereo not given),-0.7,
C=CCN(C/C(=N\O)c1sc(C(=O)OCC)nc1C)c1cccc(Br)c1,3.6,
CCC1(C)Cc2ccccc2C(=O)N1 (stereo not given),-2.0,
CC1(c2nnnn2Cc2ccccc2)CCC(=O)N1CCc1c[nH]c2ccccc12 (stereo not given),-0.6,
COc1ccc(Cl)cc1C(=O)O/N=C(\N)c1ccncc1,1.3,
O=C(Cc1cc(=O)[nH][nH]1)N/N=C/c1ccccc1Cl,6.6,
CC1(C)Oc2ccc3ccc(=O)oc3c2C[C@H]1O,1.5,
CCn1c(=O)cc(OCC(=O)Nc2nc(C)cs2)c2ccccc21,10.6*,HuH7 TTR inh=-23.3;TTR act confirm=-0.3
CC(C)c1nc2sc3c(=O)[nH]c(=S)[nH]c3c2c2c1CCCC2,-0.2,
COc1ccc(CNC(=O)O[C@H]2CC[C@@]34CCCN3C(=O)CCC[C@H]4[C@H]2C)cc1OC,0.6,
O=C(Nc1nnc(C2CC2)s1)c1ccc(S(=O)(=O)c2ccccc2)cc1,16.0*,HuH7 TTR inh=6.8;TTR act confirm=-1.4
SMILES,TTR transcr act,others
OC(COC(c1ccc(Cl)cc1)c1ccc(Cl)cc1)CN1CCN(c2ccccn2)CC1 (stereo not given),-0.5,
CCCn1c(SCC(=O)Nc2cc(Cl)ccc2OC)nc(O)cc1=O,0.8,
O=S1(=O)CC2c3ccccc3CCN2CN1CCc1ccccc1 (stereo not given),-0.9,
O=C(N/N=C/c1cccnc1)c1ccco1,1.7,
CCC[C@H]1[C@@H](NC(=O)C(c2ccccc2)c2ccccc2)CC[C@@]23CCCN2C(=O)CCC[C@@H]13,-1.6,
COCCN1C(=O)CCC1(C)C(=O)NC(C)(C)C (stereo not given),0.1,
CCCCNC(=O)C1(C)CCC(=O)N1CCOC (stereo not given),12.6*,HuH7 TTR inh=-8.1;TTR act confirm=-0.5
CCN1C(=O)[C@H]2[C@H]3CN=C(SCc4ccc(C(=O)OC)cc4)N3[C@@](Cc3ccccc3)(C(=O)OC)[C@H]2C1=O,-0.6,
O=C(O)CSC(=S)N1CCCC1,10.4*,HuH7 TTR inh=-4.7;TTR act confirm=-0.3
CCn1c2ccccc2c2cc(CN3CCN(S(=O)(=O)CC)CC3)ccc21,18.9*,HuH7 TTR inh=-8.6;TTR act confirm=1.0
FC(F)(F)c1ccccc1Cn1ccc2ccc(-c3ccc4ccn(Cc5ccccc5)c4c3)cc21,-1.7,
Nc1nc(NCC2CCCO2)nc(Nc2ccc(Cl)cc2)c1[N+](=O)[O-] (stereo not given),3.0,
O=C(NN1C(=O)C2CC=C(Cl)CC2C1=O)c1ccncc1 (stereo not given),12.1*,HuH7 TTR inh=2.3;TTR act confirm=-0.7
CSc1cccc(NC(N)=S)c1,-0.2,
Cc1ccccc1NC(=O)c1ccccn1,-1.0,
CN1CCn2cnc(C(=O)NCCCCCNC(=O)OC(C)(C)C)c2C1=O,1.0,
O=C(CCl)NNC(=O)c1c(O)c2ccccc2[nH]c1=O,-2.5,
CC(=O)Oc1c(C)cc(Cl)cc1C(=O)Nc1ccc([N+](=O)[O-])cc1Cl,-5.8,
CCn1cc(CNC(=O)CC2C(=O)NCCN2CC(c2ccccc2)c2ccccc2)cn1 (stereo not given),2.4,
COC(=O)[C@]12C[C@H](CC(=O)NCc3ccc(OC)c(OC)c3)C(=O)N(Cc3ccc(Cl)cc3Cl)C1=C[C@H](C1CCCC1)O[C@@H]2C,-0.3,
O=C1NC(=O)N(Cc2ccccc2)CC1Br (stereo not given),-0.1,
Cc1c(C)c2ccc(OCC(=O)Nc3ccccc3C(N)=O)cc2oc1=O,3.5,
Cc1csc(NC(=O)c2nc3nccc(C)n3n2)n1,11.2*,HuH7 TTR inh=-7.8;TTR act confirm=-1.0
N#CC(=C(O)CN1CCN(c2ccccc2F)CC1)c1nc(-c2ccc(Cl)cc2)cs1,0.0,
O=C(NNC(=O)c1ccco1)c1ccc(NS(=O)(=O)c2cccs2)cc1,13.8*,HuH7 TTR inh=-8.2;TTR act confirm=0.4
SMILES,TTR transcr act,others
O=C(NCc1cccc(Cl)c1)c1ccc(-c2csnn2)cc1,-0.4,
COC(=O)c1ccc(Cn2ccc3ccc(-c4ccc5ccn(Cc6ccc(C(=O)OC)cc6)c5c4)cc32)cc1,1.0,
Cc1cc(C)cc(C(=O)NC(CC(N)=O)c2ccc(NCC3CC3)c([N+](=O)[O-])c2)c1 (stereo not given),3.0,
N#C/C(=C\c1ccc[nH]1)C(=O)NCC1CCCO1 (stereo not given),11.4*,HuH7 TTR inh=-7.5;TTR act confirm=-0.2
CCn1c(=O)cc(OCC(=O)NCC2CCCO2)c2ccccc21 (stereo not given),-1.8,
Cc1ccc(C(=O)N2O[C@]34C=C[C@]25C[C@@H](O)CC[C@]5(C)C3CC[C@]2(C)[C@@H]([C@H](C)/C=C/[C@H](C)C(C)C)CC[C@H]24)cc1 (stereo not given in full),-0.8,
CCOC(=O)c1cn(Cc2ccccc2)nc1-c1ccccc1,1.1,
CC(=Nc1ccccc1)C1=C(O)COC1=O,17.9*,HuH7 TTR inh=-6.4;TTR act confirm=-0.2
O=C(CN1C(=O)NC2(CCCCC2)C1=O)Nc1ccc(N2CCCCC2)cc1,10.4*,HuH7 TTR inh=-3.5;TTR act confirm=-0.1
CCOC(=O)Cn1nc2sc3ccccc3n2c(=O)c1=O,2.2,
Cc1c(C(=O)Nc2ccc(-c3nnc4n3CCCCC4)cc2)oc2c1ccc1ccccc12,-2.0,
CCOC(=O)[C@]12CCCC3=C1N(CCC3)C(=O)[C@@H](CC(=O)N1CCN(C(=O)c3ccco3)CC1)C2,1.6,
O=C1N(CC[C@@H](O)c2ccccc2)CCC12CCC(c1ccccc1)CC2 (stereo not given in full),0.2,
CCc1noc(C)c1C(=O)N1CCSC1=Nc1cccc(Cl)c1C,1.0,
COC(=O)c1sccc1NC(=O)c1cccc(OC)c1,1.0,
